Experimental data from PubChem BioAssay (NCATS).
Inconclusive results are not listed. Activity calls are given as the source filed them. The call rests on the fitted dose curve; in most records, active means well fitted cell-killing curve with a large enough effect; inconclusive means small, poorly fitted or top-dose-only effect, or effect the other way; inactive means flat fitted curve, though single readings scatter. Where a SMILES comes first, the peptide text is derived from it. [ ]: non-standard residue; d: D form. ξ: configuration not given here. ξLac(3-iPr) = CC(C)CC(O)C(=O)O; NMeV = CN[CH](C(=O)O)C(C)C; βAla = NCCC(=O)O

How the values were obtained:
Test in all cases: Primary qHTS to identify gynecologic anti-cancer compounds using libraries of approved drugs and bioactive compounds (AID 1345084); further: nearly all actives have a fitted effect of over 55% in size
C33A = settings: Gynecologic cancer cell panel viability, ATPlite luminescence, 48 h; series mostly up to 57.5 µM
In short: (§1)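 Cells, 1,000 per well, plated 16 h, then exposed 48 h at 37 C to compounds. Viability by ATPlite luminescence after 15 min at room temperature.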

CAOV3 = settings: Gynecologic cancer cell panel viability, ATPlite luminescence, 48 h; series mostly up to 57.5 µM
In short: as §1

CASKI = settings: Gynecologic cancer cell panel viability, ATPlite luminescence, 48 h; series mostly up to 57.5 µM
In short: as §1

Es-2 = settings: Gynecologic cancer cell panel viability, ATPlite luminescence, 48 h; series mostly up to 57.5 µM
In short: as §1

HeLa = settings: Gynecologic cancer cell panel viability, ATPlite luminescence, 48 h; series mostly up to 57.5 µM
In short: as §1

Hek293T = settings: Gynecologic cancer cell panel viability, ATPlite luminescence, 48 h, control line for the selectivity index; series mostly up to 57.5 µM
In short: as §1

JEG-3 = settings: Gynecologic cancer cell panel viability, ATPlite luminescence, 48 h; series mostly up to 57.5 µM
In short: as §1

OV90 = settings: Gynecologic cancer cell panel viability, ATPlite luminescence, 48 h; series mostly up to 57.5 µM
In short: as §1

PA-1 = settings: Gynecologic cancer cell panel viability, ATPlite luminescence, 48 h; series mostly up to 57.5 µM
In short: as §1

SKOV3 = settings: Gynecologic cancer cell panel viability, ATPlite luminescence, 48 h; series mostly up to 57.5 µM
In short: as §1

Tov-21-G = settings: Gynecologic cancer cell panel viability, ATPlite luminescence, 48 h; series mostly up to 57.5 µM
In short: as §1

Tov112D = settings: Gynecologic cancer cell panel viability, ATPlite luminescence, 48 h; series mostly up to 57.5 µM
In short: as §1
On the % scale 0 is the no-effect control and ±100 the full control effect.

CCOc1cc(C)c(Cl)cc1S(=O)(=O)n1cnc2ccccc21
inactive: Potency (C33A) | Potency (CAOV3) | Potency (CASKI) | Potency (Es-2) | Potency (HeLa) | Potency (Hek293T) | Potency (JEG-3) | Potency (OV90) | Potency (PA-1) | Potency (SKOV3) | Potency (Tov-21-G) | Potency (Tov112D)

COc1ccc(-c2c(-c3cc(C(=O)O)ccn3)ncn2C)cc1
inactive: Potency (C33A) | Potency (CAOV3) | Potency (CASKI) | Potency (Es-2) | Potency (HeLa) | Potency (Hek293T) | Potency (JEG-3) | Potency (OV90) | Potency (PA-1) | Potency (SKOV3) | Potency (Tov-21-G) | Potency (Tov112D)

CC(C)(O)/C=C/C1=CC(=O)[C@@](C)(O)C[C@H]1O
inactive: Potency (C33A) | Potency (CAOV3) | Potency (CASKI) | Potency (Es-2) | Potency (HeLa) | Potency (Hek293T) | Potency (JEG-3) | Potency (OV90) | Potency (PA-1) | Potency (SKOV3) | Potency (Tov-21-G) | Potency (Tov112D)

C[C@@H]1C(=O)O[C@H](C)[C@H]1CC(=O)[C@](C)(O)[C@H]1CC[C@@]2(O)C3=CC(=O)[C@@H]4C[C@@H](O)[C@@H](O)C[C@]4(C)C3CC[C@]12C (stereo partly specified)
inactive: Potency (C33A) | Potency (CAOV3) | Potency (CASKI) | Potency (Es-2) | Potency (HeLa) | Potency (Hek293T) | Potency (JEG-3) | Potency (OV90) | Potency (PA-1) | Potency (SKOV3) | Potency (Tov-21-G) | Potency (Tov112D)

COC(=O)c1ccc(OC(CO)C(O)c2ccc(O)c(OC)c2)c(OC)c1 (stereo unspecified)
inactive: Potency (C33A) | Potency (CAOV3) | Potency (CASKI) | Potency (Es-2) | Potency (HeLa) | Potency (Hek293T) | Potency (JEG-3) | Potency (OV90) | Potency (PA-1) | Potency (SKOV3) | Potency (Tov-21-G) | Potency (Tov112D)

C[C@H](N)C(=O)N[C@@H](Cc1ccc(O)cc1)C(=O)N1CCC[C@H]1C(=O)NCC(=O)N[C@@H](CCCCN)C(=O)N[C@@H](Cc1ccccc1)C(N)=O
inactive: activity change, negative = cytotoxicity (C33A) 10.6% [at 11.6 µM] | activity change, negative = cytotoxicity (CAOV3) 7.8% [at 11.6 µM] | activity change, negative = cytotoxicity (CASKI) 6.63% [at 11.6 µM] | activity change, negative = cytotoxicity (Es-2) 2.05% [at 11.6 µM] | activity change, negative = cytotoxicity (HeLa) 3.06% [at 11.6 µM] | activity change, negative = cytotoxicity (Hek293T) 13% [at 11.6 µM] | activity change, negative = cytotoxicity (JEG-3) 1.3% [at 11.6 µM] | activity change, negative = cytotoxicity (OV90) 1.27% [at 11.6 µM] | activity change, negative = cytotoxicity (PA-1) 3.5% [at 11.6 µM] | activity change, negative = cytotoxicity (SKOV3) 32.3% [at 11.6 µM] | activity change, negative = cytotoxicity (Tov-21-G) 1.95% [at 11.6 µM] | activity change, negative = cytotoxicity (Tov112D) 5.22% [at 11.6 µM]

CC[C@@](C)(Nc1ccnc(-c2c[nH]c3ncccc23)n1)C(=O)NCC(F)(F)F
inactive: Potency (C33A) | Potency (CAOV3) | Potency (CASKI) | Potency (Es-2) | Potency (HeLa) | Potency (Hek293T) | Potency (JEG-3) | Potency (OV90) | Potency (PA-1) | Potency (SKOV3) | Potency (Tov-21-G) | Potency (Tov112D)

CC(=O)OC/C=C(\C)C(CC1C(C)=C(OC(C)=O)C(=O)C2C(C)(C)C(O)CCC12C)OC(C)=O (stereo unspecified)
inactive: Potency (C33A) | Potency (CAOV3) | Potency (CASKI) | Potency (Es-2) | Potency (HeLa) | Potency (Hek293T) | Potency (JEG-3) | Potency (OV90) | Potency (PA-1) | Potency (SKOV3) | Potency (Tov-21-G) | Potency (Tov112D)

Cc1cc(Nc2nc(NC(C)c3ncc(F)cn3)ncc2Cl)n[nH]1 (stereo unspecified)
inactive: Potency (C33A) | Potency (CAOV3) | Potency (CASKI) | Potency (Es-2) | Potency (HeLa) | Potency (Hek293T) | Potency (JEG-3) | Potency (OV90) | Potency (PA-1) | Potency (SKOV3) | Potency (Tov-21-G) | Potency (Tov112D)

C[C@@H]1O[C@@H](O[C@H]2[C@H](O)[C@@H](C(=O)O)O[C@@H](O[C@H]3CC[C@@]4(C)C(CC[C@]5(C)C4CC=C4C6CC(C)(C)CC[C@]6(C(=O)O)CC[C@]45C)C3(C)C)[C@@H]2O[C@@H]2OC[C@@H](O)[C@H](O)[C@H]2O)[C@H](O)[C@H](O)[C@H]1O (stereo partly specified)
inactive: activity change, negative = cytotoxicity (C33A) 12.7% [at 11.6 µM] | activity change, negative = cytotoxicity (CAOV3) -1.86% [at 11.6 µM] | activity change, negative = cytotoxicity (CASKI) -0.197% [at 11.6 µM] | activity change, negative = cytotoxicity (Es-2) -1.84% [at 11.6 µM] | activity change, negative = cytotoxicity (HeLa) 10.5% [at 11.6 µM] | activity change, negative = cytotoxicity (Hek293T) 5.25% [at 11.6 µM] | activity change, negative = cytotoxicity (JEG-3) 3.19% [at 11.6 µM] | activity change, negative = cytotoxicity (OV90) 2.8% [at 11.6 µM] | activity change, negative = cytotoxicity (PA-1) 4.01% [at 11.6 µM] | activity change, negative = cytotoxicity (SKOV3) -0.245% [at 11.6 µM] | activity change, negative = cytotoxicity (Tov-21-G) 13.2% [at 11.6 µM] | activity change, negative = cytotoxicity (Tov112D) 4.42% [at 11.6 µM]

Cn1c2ccc(F)cc2c2c(C(=O)N3CCCC3)cn(-c3ccccc3)c(=O)c21
inactive: Potency (C33A) | Potency (CAOV3) | Potency (CASKI) | Potency (Es-2) | Potency (HeLa) | Potency (Hek293T) | Potency (JEG-3) | Potency (OV90) | Potency (PA-1) | Potency (SKOV3) | Potency (Tov-21-G) | Potency (Tov112D)

CC(C)CC1OC(=O)C2CCCN2C(=O)CCNC(=O)C(Cc2ccccc2)NC(=O)C(C(C)C)N(C)C(=O)C(C(C)C)N(C)C1=O (stereo unspecified) (cyclo([ξLac(3-iPr)][NMeV][NMeV]F[βAla]P); configuration not given here)
inactive: Potency (C33A) | Potency (CAOV3) | Potency (CASKI) | Potency (Es-2) | Potency (HeLa) | Potency (Hek293T) | Potency (JEG-3) | Potency (OV90) | Potency (PA-1) | Potency (SKOV3) | Potency (Tov-21-G) | Potency (Tov112D)

C=C[C@H]1[C@H](O[C@@H]2O[C@H](CO)[C@@H](O)[C@H](O)[C@H]2O)OC=C(C(=O)OC)[C@H]1C/C=C(/C=O)[C@@H]1C(C(=O)OC)=CO[C@@H](O[C@@H]2O[C@H](CO)[C@@H](O)[C@H](O)[C@H]2O)[C@@H]1C=C
inactive: Potency (C33A) | Potency (CAOV3) | Potency (CASKI) | Potency (Es-2) | Potency (HeLa) | Potency (Hek293T) | Potency (JEG-3) | Potency (OV90) | Potency (PA-1) | Potency (SKOV3) | Potency (Tov-21-G) | Potency (Tov112D)
